From PubChem
m5-HT2A agonist – mouse HTR2A agonism via beta-arrestin recruitment. P35363. CHO-K1 mHTR2A beta-arrestin complementation, luminescence; percent of 30 µM serotonin response. activation, % at 7.6 µM. hit rate 0.66% among 360,000. AID 624169;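 active = activation above a run cutoff, the mean activation of all tested compounds plus 3 SD, cut at about 14% in these data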;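 also: 0% = plate median of compound wells and 100% = 30 µM serotonin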
MEX-5 binding – C. elegans MEX-5 TCR-2 RNA binding activity | Q9XUB2 | MEX-5/FITC-TCR2 RNA binding, fluorescence polarization; active compounds read low | activity score (negative = inhibition of binding), % at 10 µM | hit rate 0.38% among 300,000;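 active = inhibition past about -25% in most replicates, and total fluorescence under double the plate's negative control median, limit read from the data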;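 also: 0% = DMSO and -100% = 5 µM competing unlabeled TCR2 RNA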
VLA-4 inh – inhibition in a human VLA-4 binding assay; VLA-4 expressing cells, ligand binding flow cytometry; hit rate 0.2% among 330,000; inhibition, % (about 7 µM as worked out from the volumes in the protocol); in the data active = inhibition above about 50%
Granule exo inh – blocks lytic granule exocytosis | TALL-104 LAMP-1 surface exposure, flow cytometry; cells stimulated with thapsigargin and PMA | inhibition, % at 10 µM | hit rate 0.66% among 360,000 | AID 651702;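 active = inhibition above about 55%, limit read from the data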
JMJD2C inh – blocks human GASC-1 demethylase activity; GST-JMJD2C(1-420) H3K9me3 demethylation, DELFIA europium; Q9H3R0; hit rate 0.069% among 330,000; inhibition, % at 2.35 µM;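 active = more than half of a compound's replicate wells show inhibition beyond 50%, single wells judged on their own value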;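 also: signal counts dimethyl H3K9 product captured on neutravidin plate; 0% = median of DMSO wells and 100% = 0.3 times that DMSO median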
Target sequence (Q9H3R0 1-420 limits assumed): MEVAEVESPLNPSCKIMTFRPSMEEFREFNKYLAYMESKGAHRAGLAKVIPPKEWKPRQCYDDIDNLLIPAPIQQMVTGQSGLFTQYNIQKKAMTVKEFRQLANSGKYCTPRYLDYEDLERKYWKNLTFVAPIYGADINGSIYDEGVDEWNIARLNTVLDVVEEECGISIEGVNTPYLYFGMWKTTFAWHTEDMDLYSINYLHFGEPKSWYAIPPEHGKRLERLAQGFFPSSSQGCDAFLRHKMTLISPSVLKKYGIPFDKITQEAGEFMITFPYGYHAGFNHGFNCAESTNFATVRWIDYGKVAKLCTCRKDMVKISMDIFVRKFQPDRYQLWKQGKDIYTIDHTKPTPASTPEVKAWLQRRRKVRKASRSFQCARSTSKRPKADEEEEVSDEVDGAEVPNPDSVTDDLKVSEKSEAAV
V-ATPase pHluor – regulators of yeast V-ATPase proton transport; hit rate 0.37% among 350,000; S. cerevisiae, pHLuorin cytosolic pH fluorescence; response, % at 10 µM; in the data active = response mostly above about 7.3%, no sharp cut-off; inactive = mostly below about 5.4%; also: actives read high
MOR ag counter – activates human mu opioid receptor in HTR2A counterscreen; shares compounds with m5-HT2A agonist; U2OS OPRM1 beta-arrestin PathHunter, luminescence; DMSO 0%, DAMGO 9.3 µM 100%; activation, % at 9.3 µM; hit rate 5.3% among 2,300; AID 624380;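 active = mean activation above the mean of DMSO-only wells plus 3 SD, cut at about 0.5% in these data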
m5-HT2A ag conf – mouse HTR2A agonism confirmed; shares compounds with m5-HT2A agonist; CHO-K1 PathHunter beta-arrestin recruitment, luminescence; DMSO 0%, 30 µM serotonin 100%; activation, % at 7.6 µM; hit rate 19% among 2,300;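 active = mean activation across triplicates above the hit threshold derived in the original primary screen, cut at about 15% in these data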
* hit, by the source's call; u = inconclusive; x = no result given. Shown are actives, neighbours in structure and some others; about 2.2% of the full set was active somewhere.

SMILES | m5-HT2A agonist | MEX-5 binding | VLA-4 inh | Granule exo inh | JMJD2C inh | V-ATPase pHluor | MOR ag counter | m5-HT2A ag conf
CCOc1ccc(C(=O)N[C@H](C(=O)NNC(=O)c2cccs2)C(C)C)cc1 | 2 | x | 4 | -1 | -8 | -1 | x | x
CN(C(=O)CN1C(=O)NC2(CCc3ccccc32)C1=O)C1CCS(=O)(=O)C1 (stereo not given) | 18* | -4 | -2 | 4 | 4 | -3 | -1 | -2
COC(=O)c1cc(Br)ccc1NC(=O)CSCc1c(C)noc1C | 2 | x | -5 | 0 | x | -3 | x | x
O=C(NC(=O)N1CCN(c2cccc(Cl)c2)CC1)c1ccccc1 | 15* | -2 | 8 | 9 | 11 | 5 | 0 | 4
CN(CC(O)COc1ccc(OCC(O)CN(C)C2CCCCC2)cc1)C1CCCCC1 (stereo not given) | 11 | 0 | 10 | -2 | -10 | 3 | x | x
CSc1nc(SCC(=O)NCc2ccco2)c2c3c(sc2n1)COC(C)(C)C3 | 19* | 2 | -13 | 1 | 4 | 2 | -1 | 2
CC1(C)N=C(N)N=C(N)N1c1cc(Cl)ccc1Cl | 23* | x | x | 0 | x | 2 | 0 | -1
CCCC1(C(=O)OC)NC(c2ccc(OC)cc2OC)C2C(=O)N(c3cccc(C(C)=O)c3)C(=O)C21 (stereo not given) | 7 | 2 | 8 | 6 | -1 | 3 | x | x
Cc1ccc(C(=O)C2CCN(S(=O)(=O)c3ccc(C(=O)O)cc3)CC2)cc1 | -5 | 1 | -3 | -5 | 59 | 0 | x | x
CC(C)C(=O)Nc1c2c(nn1-c1ccc(F)cc1)CSC2 | 16* | 2 | 5 | -3 | -3 | -1 | -1 | -2
Cc1cccc2nc(CSc3ccccc3N)cn12 | -1 | 8 | 19 | 4 | -2 | -2 | x | x
CCOc1ccccc1NC(=O)c1cnc(NS(=O)(=O)c2ccccc2)nc1 | -4 | -1 | 4 | 0 | 1 | -2 | x | x
CC1(C)N=C(N)N=C(N)N1c1ccc(F)cc1F | -3 | 2 | 3 | 0 | 12 | -1 | x | x
COc1cccc(N2C(=O)CC(N3CCN(S(=O)(=O)c4ccccc4[N+](=O)[O-])CC3)C2=O)c1 (stereo not given) | 4 | x | x | -6 | x | 1 | x | x
COc1cc(/C=C2\SC(=O)N(CCNC(=O)c3c(C)noc3C)C2=O)cc(OC)c1OC | 21* | x | 14 | -2 | -1 | 3 | 0 | -2
O=C(NC1CCCCC1)C(c1ccncc1)n1c(=O)c(-c2cc3ccccc3[nH]2)nc2ccccc21 (stereo not given) | 16* | x | x | 14 | x | x | 0 | 5
CCC1CCCCN1Cc1nc2c(c(=O)n(C)c(=O)n2C)n1CCC(C)C (stereo not given) | 20* | 1 | -14 | -3 | 3 | -1 | 0 | 3
O=C(O)C1CCCCC1C(=O)NCCc1c[nH]c2ccccc12 (stereo not given) | 38* | 3 | -18 | 0 | -1 | -1 | -1 | 15*
Oc1ccc(CCNc2c3ccccc3nc3ccccc23)cc1O | 42* | -39* | 4 | -8 | 16 | 3 | 0 | 58*
Cc1cc(NC(=O)c2cc([N+](=O)[O-])ccc2Cl)no1 | 17* | 2 | 8 | -1 | -10 | -3 | 0 | -2
CC(C)/C=C1\CCCCC1N(C)C(=O)NC(C)C (stereo not given) | 28* | 2 | 5 | -1 | -5 | -7 | -1 | -6
CN1CCC(=NNC(=O)CN(c2ccc([N+](=O)[O-])cc2)S(=O)(=O)c2ccccc2)CC1 | 17* | -2 | 10 | 5 | 10 | 4 | -1 | -5
Oc1cc2c(c(Cl)c1O)CCNCC2c1ccccc1 (stereo not given) | 24* | -20 | 9 | 0 | -6 | 1 | 0 | 100*
O=S(=O)(N1CCCCC1)N1CCCN(S(=O)(=O)N2CCCCC2)CC1 | 15* | 1 | 2 | u | -45 | 1 | -1 | -3
C(=C\c1ccccc1)/CN1CCN(C(c2nnnn2C2CCCC2)C2CC2)CC1 (stereo not given) | -3 | x | x | 2 | x | x | x | x
SMILES | m5-HT2A agonist | MEX-5 binding | VLA-4 inh | Granule exo inh | JMJD2C inh | V-ATPase pHluor | MOR ag counter | m5-HT2A ag conf
CN(C)C(=O)CCc1ccc2c3c([nH]c2c1)[C@]1(C)[C@@H](C(=O)N2CCOCC2)C[C@H](CC(=O)NCc2cccc(C(F)(F)F)c2)C(=O)N1CC3 | 15* | x | x | -2 | x | 0 | -1 | -5
Oc1c(C(c2ccccn2)N2CCCCC2)cc(Cl)c2cccnc12 (stereo not given) | 22* | 17 | 33 | -2 | -4 | 9 | -1 | -18
c1ccc(CCN=C2CCCc3c2[nH]c2ccccc32)cc1 | 15* | -1 | 0 | -4 | 9 | -6 | 0 | 28*
COc1cc(CC2COC(=O)C2(O)Cc2ccc(O)c(OC)c2)ccc1O (stereo not given) | 4 | 4 | 27 | -1 | -22 | 3 | x | x
CNc1cccc(-c2ccccc2CO)n1 | 0 | x | x | 6 | x | x | x | x
COc1ccc(/C=C/C(=O)Nc2nonc2NC(C)=O)cc1 | 25* | -1 | 9 | -5 | -2 | 6 | -1 | -3
O=C(Nc1ccccc1)Nc1nnc(SCc2ccc(Cl)cc2)s1 | 17* | -1 | 2 | 27 | 11 | 2 | 0 | -1
COC(=O)Cn1c(=O)c2c(nc3n2CC(C)CN3CCc2ccccc2)n(C)c1=O (stereo not given) | 3 | -1 | x | -2 | 12 | 3 | x | x
Cc1ccc(-c2cc(C(=O)NCc3ccco3)c3ccccc3n2)s1 | 16* | 1 | 3 | -1 | 4 | -1 | -1 | -5
Cc1ccc(Nc2ncnc(N)n2)cc1 | 23* | -1 | 0 | 0 | 2 | -1 | 0 | -2
CCN(CC)S(=O)(=O)c1ccc2nc(CCl)[nH]c2c1 | -2 | 4 | 18 | 0 | 10 | 0 | x | x
O=C1c2ccccc2C(Nc2cccnc2)N1Cc1ccccc1 (stereo not given) | -7 | -3 | -12 | -6 | -7 | 2 | x | x
Cc1ccccc1NC(=O)c1cccc(NC(=O)c2ccco2)c1 | 15* | -3 | -15 | 3 | -5 | 3 | -1 | 0
O=[N+]([O-])c1c(Nc2ccccc2O)ccc2nonc12 | -4 | -2 | -9 | 0 | 5 | -5 | x | x
Cn1nnnc1N=N/C(=N/Nc1ccccc1)c1ccccc1 | 16* | -1 | -1 | 9 | -19 | 1 | 0 | -4
